Experimental data taken from PubChem BioAssay (NCATS).
Records with an inconclusive call do not appear. Where a call stands in place of a potency, no number is given. The source made the active and inactive calls. Calls come from the whole dose curve; as a rule, active = well fitted inhibition curve with a large enough effect; inconclusive = small, poorly fitted or top-dose-only effect; inactive = flat fitted curve, though single readings scatter.

System: CP297
Experiment: qHTS profiling for inhibitors of Plasmodium falciparum proliferation (AID 504749); note: nearly all actives have a fitted effect of over 60% in size
Conditions: P. falciparum in erythrocytes, SYBR Green DNA, 72 h; series mostly up to 28.7 µM
How it was run: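 Parasite proliferation within erythrocytes, 72 h exposure. Endpoint: SYBR Green I fluorescence after overnight lysis at room temperature. Controls: 0.29 uM artemisinin, DMSO.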

| SMILES | Potency |
| --- | --- |
| COc1cc(S(C)=O)ccc1-c1nc2ncccc2[nH]1 (stereo not given) | inactive |
| CCOc1ccc(S(=O)(=O)O)c2cccnc12 | inactive |
| NC(=S)NS(=O)(=O)c1ccc(N)cc1 | inactive |
| C[C@]12CC[C@@H]3c4ccc(OC(=O)c5ccccc5)cc4CC[C@H]3[C@@H]1CC[C@@H]2O | inactive |
| CC(CCc1ccc(O)cc1)NCC(O)c1ccc(O)cc1 (stereo not given) | inactive |
| FC(F)(F)C(F)(F)C(F)(F)C(F)(F)C(F)(F)C(F)(F)F | inactive |
| CN(C)CCOc1ccc(/C(=C(/CCCl)c2ccccc2)c2ccccc2)cc1 | inactive |
| CNC(=O)OCc1cccc(COC(=O)NC)n1 | inactive |
| NCC[C@H](O)C(=O)N[C@@H]1C[C@H](N)[C@@H](O[C@H]2O[C@H](CN)[C@@H](O)[C@H](O)[C@H]2O)[C@H](O)[C@H]1O[C@H]1O[C@H](CO)[C@@H](O)[C@H](N)[C@H]1O | inactive |
| NC(N)=O | inactive |
| CC1CCCCN1CCCOC(=O)c1ccccc1 (stereo not given) | inactive |
| COC(=O)CCC[N+](C)(C)C | inactive |
| COC(=O)CC[C@H](N)C(=O)O | inactive |
| O=C(OCc1ccccc1)c1ccc(O)cc1 | inactive |
| CC(C)(CO)[C@@H](O)C(=O)NCCC(=O)NCCSSCCNC(=O)CCNC(=O)[C@H](O)C(C)(C)CO | inactive |
| COC(=O)c1ccccc1O | inactive |
| OC[C@H]1O[C@@](CO)(O[C@H]2O[C@H](CO)[C@@H](O)[C@H](O)[C@H]2O)[C@@H](O)[C@@H]1O | inactive |
| Nc1nccs1 | inactive |
| c1ccc2ccccc2c1 | inactive |
| O=S(=O)(O)CCCS(=O)(=O)O | inactive |

| SMILES | Potency |
| --- | --- |
| O=C1c2ccccc2C(=O)c2c1ccc(O)c2O | inactive |
| O=C(NNCNNC(=O)c1ccncc1)c1ccncc1 | inactive |
| [O]=[Bi][O]C(=O)[O][Bi]=[O] | inactive |
| C=CCN1CCCC1CNC(=O)c1cc(S(N)(=O)=O)cc(OC)c1OC (stereo not given) | inactive |
| CC(C)[C@H](N)C(=O)OCC(CO)OCn1cnc2c(=O)[nH]c(N)nc21 (stereo not given in full) | inactive |
| CCCCCCCCCCCCCCCCCC(=O)OC[C@@H](O)[C@H]1OC[C@H](O)[C@H]1O | inactive |
| CC(=O)[C@H]1CC[C@H]2[C@@H]3C=CC4=CC(=O)CC[C@@]4(C)[C@H]3CC[C@]12C | inactive |
| CCCC(=O)O | inactive |
| CC1(C)S[C@@H]2[C@H](NC(=O)C3(N)CCCCC3)C(=O)N2[C@H]1C(=O)O | inactive |
| CCCCCCCCCCCC(=O)OCC(O)CO (stereo not given) | inactive |
| CCOc1ccc(NC(=S)Nc2ccc(OCC)cc2)cc1 | inactive |
| C[C@H](CCC(=O)O)[C@H]1CC[C@H]2[C@@H]3CC[C@@H]4C[C@H](O)CC[C@]4(C)[C@H]3C[C@H](O)[C@]12C | inactive |
| CC(C)(COP(=O)(O)OP(=O)(O)OC[C@H]1O[C@@H](n2cnc3c(N)ncnc32)[C@H](O)[C@@H]1OP(=O)(O)O)C(O)C(=O)NCCC(=O)NCCS (stereo not given in full) | inactive |
| O=C(CCCCCCCCCCCCC1CCCC1)Nc1ccc(S(=O)(=O)c2ccc(NC(=O)CCCCCCCCCCCCC3CCCC3)cc2)cc1 | inactive |
| Nc1nc(=O)n([C@@H]2CS[C@H](CO)O2)cc1F | inactive |
| O=C(O)CCC/C=C\C[C@@H]1[C@@H](/C=C/[C@@H](O)COc2cccc(C(F)(F)F)c2)[C@H](O)C[C@@H]1O | inactive |
| Cc1c(Cl)cccc1Nc1ncccc1C(=O)O | inactive |
| CC(C)=CCC/C(C)=C/CC/C(C)=C/CC/C=C(\C)CC/C=C(\C)CCC=C(C)C | inactive |
| CC(=O)Nc1ccc(OC(C)=O)cc1 | inactive |
| CC(=O)N[C@@H]1C(O[C@H]2O[C@H](C(=O)O)C(O)[C@H](O)[C@H]2O)[C@H](O)[C@@H](CO)O[C@H]1O[C@@H]1C(C(=O)O)O[C@@H](O[C@H]2[C@H](O)[C@@H](CO)OC(O)[C@@H]2NC(C)=O)[C@H](O)[C@H]1O (stereo not given in full) | inactive |
